Data from PubChem BioAssay (EPA / NIEHS).
Calls of active or inactive are those of the source. The calls were made as follows: active = hit-call score of the fitted dose curve at least 0.9, where 1 is the maximum; inactive = score below 0.9.

read-out: Cytochrome P450 (CYP1A2), CYP1A2 (gene 1544); assay: LTEA_HepaRG_CYP1A2: Life Technologies and Expression Analysis (LTEA) Assay for Cytochrome P450 (CYP1A2) using HepaRG (AID 2283479); conditions: mRNA level, 48 h; actives raise or lower the signal;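 as to AC50: TaqMan qRT-PCR transcript level normalized to ACTB GAPDH and POLR2A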
Description: LTEA_HepaRG is a cell based, multiplexed-readout assay that uses HepaRG, a human liver cell line, with measurements taken at 48 hours after chemical dosing on a 96-well plate.LTEA_HepaRG_CYP1A2 is one of 102 assay component(s) measured in the LTEA HepaRG cell culture assay. It is a marker of NR mediated metabolism.Data from the assay component LTEA_HepaRG_CYP1A2 was analyzed into 1 endpoint. This assay endpoint, LTEA_HepaRG_CYP1A2, was analyzed with bidirectional fitting relative to DMSO as the negative control and baseline of activity. Using a type of inducible reporter, measures of mRNA induction for gain or loss-of-signal activity can be used to understand regulation of transcription factor activity. To generalize the intended target to other relatable targets, this assay endpoint is annotated to the cyp intended target family, where the subfamily is xenobiotic metabolism.
A total of 1060 chemcials from the ToxCast library were tested in eight-point concentration-response experiments. Cell culture and cytotoxicity assays were conducted at Thermo Fisher Scientific's Custom Services facility (Madison, WI). A single lot of human HepaRG cells (Thermo Fisher Scientific, Frederick, MD) was used for the cell culture experiments. 96-well format collagen type I coated plates of human HepaRG cells were prepared using established methods. Briefly, cryopreserved HepaRG cells were thawed, plated at a density of approximately 100,000 cells/well in HepaRG Thaw, Plate, and General Purpose media (HPRG770, Thermo Fisher Scientific), and incubated for 48 hours. 0.5% DMSO was selected as vehicle control to balance the requisite need of DMSO in HepaRG cultures to maintain differentiation (for example, baseline metabolism, proportions of hepatocytes vs. cholangiocytes), while enabling further hepatic receptor pathway activation (for example, PXR and CAR) in response to chemical exposure. 48 hours after plating, the culture medium was replaced with HepaRG Serum-Free Incudtion Media. Cells were exposed to each test chemical in duplicate and maintained in CO2 incubators for another 48 hours. Chemical plates were thawed to room temperature and 200x concentrations of treatment groups were prepared. 8-point conentration-reponse curves were made with the highest exposure at 100 uM, followed by half-log dilutions, all in 0.5% DMSO. Each test plate contained variouse controls, induction positive controls (1mM phenobarbital), cytotoxicity positive controls ([…] aflatoxin B1), vehicle controls (0.5% DMSO), and total lysis controls (0.5% DMSO). Cell morphology images were taken using an Essen IncuCyte FLR automated microscope, with six 96-well plates imaged in about 24 minutes. Images were captured and exported and JPEG files. Spent culture media was transfered to black-well plates for the LDH assay, and remaining media was sorted at -80 C for later use. Cells were treated with RLT buffer and frozen until shipped for gene expression analysis. Total RNA was isolated from the cell suspension in 75 uL of Buffer RLT (Qiagen, Germantown, MD 20874) by Quintiles/Expression Analysis (Durham, NC) using a custom isolation procedure. Total RNA from each plate well was transferred to a preamplification plate. Fluidigm's 96.96 Dynamic ArrayTM (Fluidigm, Amsterdam, the Netherlands) technology was used for gene expression analyses by quantitative reverse transcription polymerase chain reaction (qRT-PCR, performed by Quintiles/Expression Analysis, Durham, NC)89. Standard TaqManTM Assays (Applied Biosystems/ThermoFisher Scientific, Foster City, CA) were used to assess the expression of 93 genes selected based on their selectivity and sensitivity to important hepatic receptors known to be modulated by environmental chemicals; importance in human hepatocyte functionality; and hepatotoxicity. […]

Row | Structure (SMILES) | outcome | AC50
1 | CCCCC(CC)C(=O)O (configuration not stated) | inactive | 
2 | CCCCC=O | inactive | 
3 | OCC(CO)(CBr)CBr | inactive | 
4 | CN(Cc1cnc2nc(N)nc(N)c2n1)c1ccc(C(=O)N[C@@H](CCC(=O)O)C(=O)O)cc1 |  | 0.0974 µM (active)
5 | CCC(C)c1ccccc1O (configuration not stated) | inactive | 
6 | CCCCCCCCCCCCCCC | inactive | 
7 | CC(=O)Nc1ccc(O)cc1 | inactive | 
8 | Cc1[nH]nc2c1N=C(c1ccccc1Cl)c1cc([N+](=O)[O-])ccc1N2 |  | 11.5 µM (active)
9 | CCCCCCCCCCCCOS(=O)(=O)O |  | 71.2 µM (active)
10 | O=C1NS(=O)(=O)c2ccccc21 | inactive | 
11 | O=C(CCCN1CCC(O)(c2ccc(Cl)cc2)CC1)c1ccc(F)cc1 |  | 82.6 µM (active)
12 | N=C(N)c1ccc(OCCCCCOc2ccc(C(=N)N)cc2)cc1 |  | 5.43 µM (active)
